Screening data from PubChem BioAssay.
In the library only some 2.2% were active in any assay of this set; here they are far more common.
GalR3 antagonist – blocks the human galanin receptor 3 | O60755 | 0.44% of 360,000 active | inhibition, % at 3 µM | HEK293 GalR3-CNG cAMP membrane potential fluorescence; galR3 body fused to GalR1 C-terminus;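 active means inhibition above the screen-wide average plus 3 SD, cut at about 13% in these data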;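 further: forskolin and galanin both at EC90 stimulate the cells; cAMP rise reported by CNG channel membrane potential dye signal; 0% = forskolin plus galanin with DMSO and 100% = forskolin alone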
Target sequence (O60755 1-299 limits assumed): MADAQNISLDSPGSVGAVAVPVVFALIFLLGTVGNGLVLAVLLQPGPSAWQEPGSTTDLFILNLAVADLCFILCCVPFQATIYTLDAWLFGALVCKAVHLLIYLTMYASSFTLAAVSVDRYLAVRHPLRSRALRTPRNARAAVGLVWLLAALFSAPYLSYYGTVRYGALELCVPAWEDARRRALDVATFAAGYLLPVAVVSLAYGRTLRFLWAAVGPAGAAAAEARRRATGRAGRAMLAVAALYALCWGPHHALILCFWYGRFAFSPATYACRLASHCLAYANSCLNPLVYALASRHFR
HIF act – HIF pathway transcriptional activation; U2OS HRE-luciferase reporter, luminescence; normalized: DMSO 0%, desferrioxamine 100%; activation, % at 7.5 µM (by protocol); 0.32% of 300,000 active; AID 1910;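 active means mean activation of at least 10% of the iron chelator positive control signal, with at least half of replicates also reaching 10%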
FXN GAA850 act – frataxin GAA850 promoter activation | HEK293 lucGAA850 FXN promoter luciferase reporter, 24 h; percent of 10 µM SAHA response | activation, % at 6 µM | 0.56% of 360,000 active | AID 540364;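 active means activation above the average of all compounds screened plus 3 SD, cutoff fixed separately per campaign, cut at about 7.5% in these data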;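 further: 0% = DMSO wells and 100% = 10 µM SAHA wells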
SMARCA2 act – activators of SMARCA2 function | MG213 cells, MMTV-luciferase reporter, dexamethasone, overnight | activation, % at 9.1 µM | 1% of 370,000 active; in the data active means activation above about 7.8%;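 further: 0% = vehicle wells and 100% = reference activator wells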
Hsp70 act – switches on Hsp70 transcription. HeLa Hsp70 promoter luciferase reporter, luminescence; scaled: vehicle 0, proteasome-inhibitor control 100%. activation, % at 10 µM. 0.04% of 200,000 active;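 active means activation above the mean across all tested compounds plus 3 SD, cutoff set per campaign, cut at about 5.5% in these data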;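 further: 100% = MG132 at 30 µM as the positive control and 0% = DMSO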
SMARCA2 conf – confirmation of SMARCA2 (BRM) function activators; shares compounds with SMARCA2 act; MG213 cells, MMTV-luciferase with dexamethasone, luminescence, overnight; MG213 cells expressing E1A, Rb sequestered; DMSO wells 0%, reference activator 100%; activation, % at 9.1 µM; 30% of 3,500 active;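 active means activation above its plate's cutoff, the mean activation of tested wells plus 3 SD, cut at about 7.9% in these data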
GAL4-VP16 Luc – activates GAL4-VP16 luciferase, flagging SMARCA2 activator hits. shares compounds with SMARCA2 act. HEK293 GAL4-VP16 pG5luc reporter, luciferase luminescence; scaled: DMSO wells 0%, SAHA wells 100%. activation, % at 9.1 µM. 41% of 3,500 active;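 active means activation above the solvent-only control well mean plus 3 SD, averaged across control plates, cut at about 5.2% in these data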
* = called active by the depositor; nt = no result given.

SMILES	GalR3 antagonist	HIF act	FXN GAA850 act	SMARCA2 act	Hsp70 act	SMARCA2 conf	GAL4-VP16 Luc
Cn1cccc1/C=N/NC(=O)c1cccnc1	-3	0	2	8.3*	0	1	1
COc1ccccc1C1=NOC(CN2C(=O)c3ccccc3S2(=O)=O)C1 (stereo not given)	2	2	7	15*	nt	7	9.1*
COc1ccc2ccccc2c1C=NNC(=O)c1cc(-c2ccc(C)c(C)c2)n[nH]1	nt	nt	nt	-5	nt	nt	nt
O=c1c2ccccc2[nH]n1[C@@H](Cc1ccccc1)Cn1cc(-c2ccc(-c3ccccc3)cc2)nn1	nt	nt	nt	0	nt	nt	nt
CS(=O)(=O)c1ccc2nc(NC(=O)c3ccco3)sc2c1	0	1	1	9.9*	0	11*	12*
CC(=O)Nc1ccc(Nc2nc(-c3cc4ccccc4oc3=O)cs2)cc1	-4	2	1	1	nt	nt	nt
COc1ccc([C@@H]2[C@@H]3C(=O)N(C(C)(C)C)C(=O)[C@@H]3[C@]3(Cc4ccc(Cl)cc4)C(=O)N(c4cccc(Br)c4)C(=O)N23)cc1	0	-5	1	0	nt	nt	nt
Cc1cc(C)c2c3c(sc2n1)C(=O)N(c1ccccc1C)CC(=O)N3	0	0	-2	-5	nt	nt	nt
CCc1ccc(N(C(=O)c2ccco2)C(C(=O)NC2CCCC2)c2cccnc2)cc1 (stereo not given)	-11	2	1	-3	nt	nt	nt
O=C(Nc1cc(Br)ccc1O)c1cc(-c2ccc3c(c2)OCO3)on1	5	3	3	4	nt	nt	nt
CC1(C)CC2(CC(c3ccccc3)Oc3cc(O)ccc32)NC(=S)N1 (stereo not given)	-1	0	-4	0	0	nt	nt
Cc1cc(C)cc(C(=O)N2CC(=O)Nc3ccccc32)c1	8	0	-1	-2	0	nt	nt
CC1=C/C(=N\NC(=S)Nc2cccnc2)CC(C)(C)C1	4	-2	3	8.1*	0	-12	21*
Cc1ccc(OCCCCCCN2CCNCC2)c(Br)c1	-3	3	3	11*	nt	2	9.7*
COc1ccc(-c2cnc3c(NC=O)cc(-c4cc(OC)c(OC)c(OC)c4)cn23)cc1OC	4	nt	-1	15*	nt	24*	9.4*
Cc1ccc(/C=C/C(=O)Nc2nccs2)o1	0	0	3	11*	0	8.4*	10*
CSc1nc(Cl)cc(Nc2ccc(O)cc2)n1	-3	1	5	14*	0	6	4
O=C(NCc1ccc(Cl)cc1)c1cc2ccccn2n1	nt	1	0	-4	0	nt	nt
CCCC(=O)OC12CCCN(C1)/C(=C/c1ccc(Cl)cc1)C2 (stereo not given)	nt	nt	nt	-2	nt	nt	nt
CCCCN(C)C(=O)CSc1nnc(-c2cccnc2)n1C1CCCCC1	nt	nt	nt	2	nt	nt	nt
CNc1nnc(-c2cc3ccccc3oc2=O)s1	-1	1	4	8.3*	1	13*	14*
CCC(=O)N1CCN(c2ccc(NC(=O)c3ccc([N+](=O)[O-])o3)cc2)CC1	-5	-8	3	1	1	nt	nt
CN1C(=O)C(C)(C)c2cc(S(=O)(=O)N3CCCC(C(=O)NCc4ccccc4Cl)C3)ccc21 (stereo not given)	0	0	0	10*	nt	-3	4
Nc1nnnn1/N=C/c1ccccc1OCc1ccc(Cl)cc1	-8	0	0	0	0	nt	nt
COc1ccc(C2CC(=O)c3cc(OC)c(OC)cc32)cc1OC (stereo not given)	-3	0	2	-2	nt	nt	nt
SMILES	GalR3 antagonist	HIF act	FXN GAA850 act	SMARCA2 act	Hsp70 act	SMARCA2 conf	GAL4-VP16 Luc
CCCCc1nnc(NC(=O)c2nc3nccc(C)n3n2)s1	-5	-1	-1	-1	0	nt	nt
Clc1ccc(Nc2nc(C3CC3)cs2)cc1	2	0	5	8.2*	0	5	7.1*
N#Cc1c(N)nc2c(c1N)CC(CCl)O2 (stereo not given)	-2	0	2	9.7*	0	-6	0
Cc1cccc2c1ncc1c(=O)n(-c3ccccc3)[nH]c12	-12	3	4	12*	nt	8	11*
O=C(CCn1c(=O)sc2ccccc21)Nc1nccs1	-2	3	6	8.3*	0	4	7.7*
COC(=O)c1ccc2nc(-c3ccc(C)cc3)c(Cc3ccccc3)n2c1	-6	nt	nt	2	nt	nt	nt
CN(Cc1cn(CC2CCCCC2)nn1)S(=O)(=O)c1ccccc1Br	nt	nt	nt	-3	nt	nt	nt
O=C(Nc1cc2nn(-c3ccccc3)nc2cc1Cl)c1ccco1	1	3	6	8.8*	0	21*	11*
O=C(COn1nnc2ccccc21)N1CCN(Cc2ccccc2)CC1	-8	2	6	10*	0	4	5
CC1(O)C(c2ccccc2)=Nc2ccccc21 (stereo not given)	-8	nt	3	9.5*	nt	12*	13*
COc1ccc(C2=NN(S(C)(=O)=O)C(c3cccs3)C2)cc1 (stereo not given)	-5	3	4	10*	1	8.1*	6.5*
O=C(COc1ccc(-n2cnnn2)cc1)Nc1cccc(Cl)c1Cl	-8	-1	0	8.1*	nt	1	1
COc1ccccc1OCc1nc2ccccc2n1C	-9	3	4	10*	nt	12*	7.5*
CC(CCN1CCC(C(O)(c2ccccc2)c2ccccc2)CC1)Oc1cccc(Br)c1 (stereo not given)	nt	nt	nt	-4	nt	nt	nt
CCN(CC)CCn1c(=S)[nH]c2cc3c(cc2c1=O)OCO3	-2	0	-1	8.7*	0	3	0
COc1ccc(N(CCCN2C(=O)c3cccc4cccc(c34)C2=O)C(=O)c2ccncc2)cc1	-3	0	5	8.0*	0	3	3
O=C(Nc1nc2ccc(F)cc2s1)C1CCCO1 (stereo not given)	-11	1	4	10*	0	12*	5.5*
COc1cc(OC)nc(Nc2nc(C(N)c3ccccc3)cs2)n1 (stereo not given)	-8	nt	-3	0	nt	nt	nt
COc1ccc(C(=O)N=c2sc3c(C)ccc(OC)c3n2C)cc1	nt	5	6	9.2*	0	7	9.8*
COc1ccc(CCNC(=O)C(=O)N/N=C/c2cccs2)cc1OC	-1	0	-1	14*	0	-1	-1
Cn1c(C2=C(O)CN(Cc3ccccc3)C2=N)[n+](C)c2ccccc21	-3	nt	1	7	0	nt	nt
Cc1ccc(-c2cc(C(=O)NCC3CCCO3)no2)cc1 (stereo not given)	1	1	5	1	0	nt	nt
Cc1occc1-c1nnc(SCC(=O)NCCc2ccccc2)o1	0	-1	4	4	0	nt	nt
Cc1c(C(=O)Nc2ccc3c(c2)OCO3)oc2ccccc12	-2	1	6	9.7*	nt	0	11*
